# ± gives the standard deviation of the averaged measurements.
# Tested on: MDAMB436
# Test: cell proliferation (confluence) relative to DMSO control; higher = less growth inhibition
# Conditions: 5 uM; 6 d
# Method: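 Epigenetic chemical probe screen: 15 TNBC cell lines, 500 cells per well in 384-well plates, treated with 5 uM of each of 36 SGC probes for 6 d. Confluency was imaged by IncuCyte ZOOM and normalised to DMSO control wells. Four replicate wells per compound.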
row,SMILES,cell proliferation
1,O=C(c1ccc(C(=O)N2CCC(N3CCCC3)CC2)c(Nc2ccccc2)c1)N1CCC(N2CCCC2)CC1,95.2 ± 2.8%
2,CN(C)[C@H]1CN(C2CCc3cccc(F)c32)C[C@@H]1c1ccc(N2CCN(S(C)(=O)=O)CC2)cc1 (some centres not stated),93.7 ± 2.8%
3,CCOC(=O)CCNc1cc(N2CCc3ccccc3CC2)nc(-c2cccnc2)n1,94.2 ± 5.3%
4,CNCCN1CCC(OCc2ccccc2)CC1,76.5 ± 6.8%
5,COc1cc(C#N)ccc1S(=O)(=O)Nc1ccc2c(c1)cc(C)c(=O)n2C,75.5 ± 5.1%
6,CC(C)N(CCCNC(=O)Nc1ccc(C(C)(C)C)cc1)C[C@H]1O[C@@H](n2cc(Br)c3c(N)ncnc32)[C@H](O)[C@@H]1O,90.4 ± 6.8%
7,CC[C@H](C)n1cc(C)c2c(C(=O)NCc3c(C)cc(C)[nH]c3=O)cc(-c3ccc(N4CCNCC4)nc3)cc21,89.7 ± 1.7%
8,CCCc1cc(C)[nH]c(=O)c1CNC(=O)c1cc(-c2ccc(N3CCN(C(C)C)CC3)nc2)cc2c1cnn2C(C)C,71.1 ± 4.1%
9,CCC(=O)N1CCOc2c(cc(-c3ccc(OC)c(OC)c3)cc2OC[C@H]2CCCN(C)C2)C1,72.3 ± 4.5%
10,O=C(NCC(=O)N1CCCC1)Nc1ccc2cnccc2c1,79.4 ± 7.8%
11,CCCOc1ccn2c(C(C)=O)cc(-c3ccccc3S(C)(=O)=O)c2c1,81.7 ± 14%
12,Cn1cc(CCn2cnc(-c3cnn(C)c3)c2-c2ccc(C#N)cc2)cn1,83.2 ± 14%
13,CCCc1cc(C)[nH]c(=O)c1CNC(=O)c1cc(-c2ccnc(N3CCN(C)CC3)c2)cc2c1cnn2C(C)C,90.2 ± 6.6%
14,CCn1cc(-c2cccc(C(F)(F)F)c2)c2sc(C(=N)NC3CCS(=O)(=O)CC3)cc2c1=O,50.4 ± 30%
15,CCCc1cc(C)n(C)c(=O)c1CN(C)C(=O)c1cc(-c2ccc(N3CCN(C(C)C)CC3)nc2)cc2c1cnn2C(C)C,96.6 ± 3.2%
16,COc1ccccc1S(=O)(=O)Nc1ccc2c(c1)CN(C)C(=O)N2,57 ± 5.5%

row,SMILES,cell proliferation
1,O=C(/C=C/N1C[C@H]2C[C@@H]1CN2c1ccccn1)c1ccccc1O,95.4 ± 3.6%
2,CCOC(=O)CCNc1cc(N2CCc3ccccc3CC2)nc(-c2ccccn2)n1,16.1 ± 3%
3,O=C([C@@H](Cc1cccc(C(F)(F)F)c1)NS(=O)(=O)c1cc(F)c2c(c1)CCNC2)N1CCCC1,84.5 ± 12%
4,Cc1nnc2c3ccccc3c(N[C@@H](C)[C@H](c3ccccc3)N(C)C)nn12 [L-moses],80.8 ± 11%
5,CCN(C(=O)CO)[C@H]1CN(/C(=N\C#N)Nc2cccc(OC(F)F)c2)N=C1c1ccc(Cl)c(Cl)c1,93.5 ± 3.8%
6,COc1cc(-c2cn(C)c(=O)c3cnccc23)c(OC)cc1CN(C)C,77.2 ± 7.8%
7,COc1ccc(CCc2nc3cc(-c4c(C)noc4C)ccc3n2C[C@H](C)N2CCOCC2)cc1Cl,57.3 ± 19%
8,Clc1cc2c(NC3CCCC3)nnc(-c3ccncc3)c2cc1Cl,93.5 ± 1.4%
9,O=C(NC[C@H](O)CN1CCc2ccccc2C1)c1ccnc(NC2CCC2)c1,57.5 ± 18%
10,COc1ccccc1C(=O)Nc1cc2c(cc1N1CCCC1)n(C)c(=O)n2C,77 ± 3.6%
11,COc1cc2c(NC3CCN(C(C)C)CC3)nc(C3CCCCC3)nc2cc1OCCCN1CCCC1,99.08 ± 0.28%
12,CC(C)Oc1ccc(-c2c[nH]cc2CN(C)CCO)cc1,84.9 ± 4.5%
13,CC(C)Oc1ccc(-c2c[nH]cc2CN(C)CCN)cc1,59.9 ± 20%
14,COc1c(C)cc(NC(=O)c2nn(Cc3ccc(F)cc3)c3c2CN(C(=O)c2ccc[nH]2)C[C@]3(C)C(N)=O)cc1C,69.4 ± 14%
15,Cc1cc(=O)n(C)c2cc(N3C(=O)CC[C@H](NS(=O)(=O)CC(C)C)[C@H]3c3ccc(Cl)cc3)ccc12,73.3 ± 14%
16,COc1cc2c(cc1OCCCN1CCCC1)N=C(N)C21CCC1,95.3 ± 6%
